# Results: PubChem BioAssay AID1159580 (chemical genetic matrix, 2015)
# Screen size: about 5,500 compounds; about 2,000 (36%) were called active. Roughly 18% stayed inconclusive and do not appear here. This is one part of the list. Values without a mark were called inactive. Rule as the data show it: active = normalized growth mostly below about 0.91 (no sharp cut-off); inconclusive = no clear call, values can overlap the other calls; inactive = mostly above about 0.92.
# Test: chemical genetic growth profiling, strain panel (AID 1159580);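 also: tested at 20 µM; growth read once vehicle control cultures reached saturation at 30 °C; 1 = growth at the plate median or of vehicle wells; lower values mean less growth of the strain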
# Settings: growth OD
# [1] = S. cerevisiae deletion strains, locus YAL013W, strain DEP1, active compounds read low
# [2] = S. cerevisiae deletion strains, locus YBR229C, strain ROT2, active compounds read low
# [3] = S. cerevisiae deletion strains, locus YDL101C, strain DUN1, active compounds read low
# [4] = S. cerevisiae deletion strains, locus YDR150W, strain NUM1, active compounds read low
# [5] = S. cerevisiae deletion strains, locus YEL061C, strain CIN8, active compounds read low
# [6] = S. cerevisiae deletion strains, locus YGR078C, strain PAC10, active compounds read low
# [7] = S. cerevisiae deletion strains, locus YHR030C, strain SLT2, active compounds read low
# [8] = S. cerevisiae deletion strains, locus YHR087W, strain rtc3, active compounds read low
# [9] = S. cerevisiae deletion strains, locus YJL187C, strain SWE1, active compounds read low
# [10] = S. cerevisiae deletion strains, locus YJR043C, strain POL32, active compounds read low
# [11] = S. cerevisiae deletion strains, locus YJR075W, strain HOC1, active compounds read low
# [12] = S. cerevisiae deletion strains, locus YLR039C, strain RIC1, active compounds read low
# [13] = S. cerevisiae deletion strains, locus YLR058C, strain SHM2 (second series), active compounds read low
# [14] = S. cerevisiae deletion strains, locus YLR085C, strain ARP6, active compounds read low
# [15] = S. cerevisiae deletion strains, locus YLR262C, strain YPT6, active compounds read low
# [16] = S. cerevisiae deletion strains, locus YML094W, strain GIM5, active compounds read low
# [17] = S. cerevisiae deletion strains, locus YMR219W, strain ESC1, active compounds read low
# [18] = S. cerevisiae deletion strains, locus YMR263W, strain SAP30, active compounds read low
# [19] = S. cerevisiae deletion strains, locus YMR307W, strain GAS1, active compounds read low
# [20] = S. cerevisiae deletion strains, locus YNL153C, strain GIM3, active compounds read low
# [21] = S. cerevisiae deletion strains, locus YNL298W, strain CLA4 (second series), active compounds read low
# [22] = S. cerevisiae deletion strains, locus YNL322C, strain KRE1, active compounds read low
# [23] = S. cerevisiae deletion strains, locus YNR030W, strain Alg12, active compounds read low
# [24] = S. cerevisiae deletion strains, locus YPL055C, strain LGE1, active compounds read low
# [25] = S. cerevisiae deletion strains, locus YPL241C, strain CIN2, active compounds read low
# [26] = S. cerevisiae deletion strains, locus YPR135W, strain CTF4, active compounds read low
# [27] = S. cerevisiae strains, strain wild type, active compounds read low
# [28] = S. cerevisiae deletion strains, locus YKL190W, strain CNB1, active compounds read low
smiles,measurement,setting,value
COc1cccc(Nc2nc3ccccc3s2)c1,normalized growth,[1],0.728 (active)
same,normalized growth,[2],0.709 (active)
same,normalized growth,[3],0.724 (active)
same,normalized growth,[4],0.877
same,normalized growth,[5],0.533 (active)
same,normalized growth,[6],0.827 (active)
same,normalized growth,[7],0.112 (active)
same,normalized growth,[8],0.688 (active)
same,normalized growth,[9],0.682 (active)
same,normalized growth,[10],0.856 (active)
same,normalized growth,[11],0.711 (active)
same,normalized growth,[12],0.163 (active)
same,normalized growth,[13],0.914 (active)
same,normalized growth,[14],0.138 (active)
same,normalized growth,[15],0.187 (active)
same,normalized growth,[16],0.66 (active)
same,normalized growth,[17],0.804 (active)
same,normalized growth,[18],0.795 (active)
same,normalized growth,[19],0.208 (active)
same,normalized growth,[20],0.799 (active)
same,normalized growth,[21],0.421 (active)
same,normalized growth,[22],0.943 (active)
same,normalized growth,[23],0.575 (active)
same,normalized growth,[24],0.548 (active)
same,normalized growth,[25],0.485 (active)
same,normalized growth,[26],0.264 (active)
same,normalized growth,[27],0.598 (active)
c1cc(CN2CCCCC2)cc(OCCCNc2nc3ccccc3s2)c1,normalized growth,[1],1
same,normalized growth,"S. cerevisiae deletion strains, locus YAL040C, strain CLN3, active compounds read low",0.908
same,normalized growth,"S. cerevisiae deletion strains, locus YCL061C, strain MRC1 (second series), active compounds read low",1.01
same,normalized growth,[4],1.02
same,normalized growth,"S. cerevisiae deletion strains, locus YDR363W, strain ESC2, active compounds read low",0.997
same,normalized growth,"S. cerevisiae deletion strains, locus YER002W, strain NOP16, active compounds read low",0.936
same,normalized growth,[18],1.01
same,normalized growth,[19],1.01
same,normalized growth,"S. cerevisiae deletion strains, locus YNL197C, strain WHI3, active compounds read low",1.04
same,normalized growth,"S. cerevisiae deletion strains, locus YNL224C, strain SQS1, active compounds read low",1.06
same,normalized growth,[22],0.992
same,normalized growth,"S. cerevisiae deletion strains, locus YOR083W, strain WHI5 (second series), active compounds read low",1.03
COc1cccc(NC(N)=S)c1,normalized growth,[1],1.02
same,normalized growth,[2],1.01
same,normalized growth,[3],1.02
same,normalized growth,[4],0.992
same,normalized growth,[5],1.01
same,normalized growth,[6],1.01
same,normalized growth,"S. cerevisiae deletion strains, locus YGR229C, strain SMI1, active compounds read low",0.993
same,normalized growth,[7],1.08
same,normalized growth,[8],0.997
same,normalized growth,[9],1.01
same,normalized growth,[10],1.01
same,normalized growth,[11],0.991
same,normalized growth,[28],0.985
same,normalized growth,[12],1.03
same,normalized growth,[13],1.03
same,normalized growth,[14],1.02
same,normalized growth,[15],1.05
same,normalized growth,[16],1
same,normalized growth,[17],1.01
same,normalized growth,[18],1.01
same,normalized growth,[20],0.998
same,normalized growth,[21],1.03
same,normalized growth,[22],0.995
same,normalized growth,[23],1.01
same,normalized growth,"S. cerevisiae deletion strains, locus YOL006C, strain TOP1, active compounds read low",1.05
same,normalized growth,[24],0.984
same,normalized growth,[25],0.964
same,normalized growth,[26],1.12
same,normalized growth,[27],0.993
C/C(=N/NC(=O)c1ccc(C(C)(C)C)cc1)c1ccccc1O,normalized growth,"S. cerevisiae deletion strains, locus YAR019C, strain CDC15, active compounds read low",0.985
same,normalized growth,"S. cerevisiae deletion strains, locus YBL105C, strain PKC1, active compounds read low",0.979
same,normalized growth,"S. cerevisiae deletion strains, locus YBR135W, strain CKS1, active compounds read low",0.969
same,normalized growth,"S. cerevisiae deletion strains, locus YBR136W, strain MEC1, active compounds read low",0.979
same,normalized growth,"S. cerevisiae deletion strains, locus YBR160W, strain CDC28, active compounds read low",0.98
same,normalized growth,"S. cerevisiae deletion strains, locus YDL017W, strain CDC7, active compounds read low",0.979
same,normalized growth,"S. cerevisiae deletion strains, locus YDL028C, strain MPS1, active compounds read low",0.974
same,normalized growth,[3],0.963
same,normalized growth,"S. cerevisiae deletion strains, locus YDL108W, strain KIN28, active compounds read low",0.972
same,normalized growth,"S. cerevisiae deletion strains, locus YDL132W, strain cdc53, active compounds read low",0.98
same,normalized growth,"S. cerevisiae deletion strains, locus YDL214C, strain PRR2, active compounds read low",0.976
same,normalized growth,"S. cerevisiae deletion strains, locus YDR052C, strain DBF4, active compounds read low",0.979
same,normalized growth,"S. cerevisiae deletion strains, locus YDR054C, strain cdc34, active compounds read low",0.978
same,normalized growth,"S. cerevisiae deletion strains, locus YDR226W, strain ADK1, active compounds read low",0.971
same,normalized growth,"S. cerevisiae deletion strains, locus YDR477W, strain SNF1, active compounds read low",0.985
same,normalized growth,"S. cerevisiae deletion strains, locus YER123W, strain YCK3, active compounds read low",0.97
same,normalized growth,"S. cerevisiae deletion strains, locus YER133W, strain GLC7, active compounds read low",0.979
same,normalized growth,"S. cerevisiae deletion strains, locus YFL009W, strain cdc4, active compounds read low",0.977
same,normalized growth,"S. cerevisiae deletion strains, locus YFL029C, strain CAK1, active compounds read low",0.974
same,normalized growth,"S. cerevisiae deletion strains, locus YFR003C, strain YPI1, active compounds read low",0.979
same,normalized growth,"S. cerevisiae deletion strains, locus YFR019W, strain FAB1, active compounds read low",1.01
same,normalized growth,"S. cerevisiae deletion strains, locus YFR028C, strain CDC14, active compounds read low",0.981
same,normalized growth,"S. cerevisiae deletion strains, locus YGR040W, strain KSS1, active compounds read low",0.994
same,normalized growth,"S. cerevisiae deletion strains, locus YGR052W, strain FMP48, active compounds read low",1
same,normalized growth,"S. cerevisiae deletion strains, locus YGR092W, strain DBF2, active compounds read low",0.934
same,normalized growth,[7],0.876
same,normalized growth,"S. cerevisiae deletion strains, locus YHR079C, strain IRE1, active compounds read low",0.952
same,normalized growth,"S. cerevisiae deletion strains, locus YHR082C, strain KSP1, active compounds read low",1.07
same,normalized growth,"S. cerevisiae deletion strains, locus YHR205W, strain SCH9, active compounds read low",0.995
same,normalized growth,"S. cerevisiae deletion strains, locus YIL147C, strain SLN1, active compounds read low",0.976
same,normalized growth,"S. cerevisiae deletion strains, locus YJL095W, strain BCK1, active compounds read low",0.972
same,normalized growth,"S. cerevisiae deletion strains, locus YJL128C, strain PBS2, active compounds read low",0.939
same,normalized growth,"S. cerevisiae deletion strains, locus YJL157C, strain FAR1, active compounds read low",0.981
same,normalized growth,"S. cerevisiae deletion strains, locus YJR016C, strain ILV3, active compounds read low",0.987
same,normalized growth,"S. cerevisiae deletion strains, locus YJR066W, strain TOR1 (second series), active compounds read low",0.969
same,normalized growth,"S. cerevisiae deletion strains, locus YJR066W, strain TOR1, active compounds read low",1.05
same,normalized growth,"S. cerevisiae deletion strains, locus YKL048C, strain ELM1, active compounds read low",0.985
same,normalized growth,"S. cerevisiae deletion strains, locus YKL067W, strain YNK1, active compounds read low",0.966
same,normalized growth,"S. cerevisiae deletion strains, locus YKL101W, strain HSL1, active compounds read low",0.987
same,normalized growth,"S. cerevisiae deletion strains, locus YKL193C, strain SDS22, active compounds read low",0.988
same,normalized growth,"S. cerevisiae deletion strains, locus YKL203C, strain TOR2, active compounds read low",1.01
same,normalized growth,"S. cerevisiae deletion strains, locus YLR113W, strain HOG1, active compounds read low",0.779 (active)
same,normalized growth,"S. cerevisiae deletion strains, locus YLR133W, strain CKI1, active compounds read low",0.988
same,normalized growth,"S. cerevisiae deletion strains, locus YLR403W, strain SFP1, active compounds read low",1
same,normalized growth,"S. cerevisiae deletion strains, locus YML070W, strain DAK1, active compounds read low",0.964
same,normalized growth,"S. cerevisiae deletion strains, locus YMR001C, strain CDC5, active compounds read low",0.978
same,normalized growth,"S. cerevisiae deletion strains, locus YMR205C, strain PFK2 (second series), active compounds read low",0.981
same,normalized growth,"S. cerevisiae deletion strains, locus YMR277W, strain FCP1, active compounds read low",0.98
same,normalized growth,"S. cerevisiae deletion strains, locus YNL006W, strain LST8, active compounds read low",0.976
same,normalized growth,"S. cerevisiae deletion strains, locus YNL020C, strain ARK1, active compounds read low",1.01
same,normalized growth,"S. cerevisiae deletion strains, locus YNL161W, strain CBK1, active compounds read low",0.983
same,normalized growth,"S. cerevisiae deletion strains, locus YNL183C, strain NPR1, active compounds read low",1.01
same,normalized growth,"S. cerevisiae deletion strains, locus YNL207W, strain RIO2, active compounds read low",0.969
same,normalized growth,"S. cerevisiae deletion strains, locus YNL222W, strain SSU72, active compounds read low",0.976
same,normalized growth,"S. cerevisiae deletion strains, locus YNL307C, strain MCK1 (second series), active compounds read low",1.01
same,normalized growth,"S. cerevisiae deletion strains, locus YOL078W, strain AVO1, active compounds read low",0.986
same,normalized growth,"S. cerevisiae deletion strains, locus YOL136C, strain PFK27, active compounds read low",0.977
same,normalized growth,"S. cerevisiae deletion strains, locus YOR061W, strain CKA2, active compounds read low",0.995
same,normalized growth,"S. cerevisiae deletion strains, locus YOR119C, strain RIO1, active compounds read low",1.05
same,normalized growth,"S. cerevisiae deletion strains, locus YOR231W, strain MKK1, active compounds read low",0.952
same,normalized growth,"S. cerevisiae deletion strains, locus YOR329C, strain SCD5, active compounds read low",0.975
same,normalized growth,"S. cerevisiae deletion strains, locus YPL031C, strain PHO85, active compounds read low",0.979
same,normalized growth,"S. cerevisiae deletion strains, locus YPL153C, strain RAD53, active compounds read low",0.981
same,normalized growth,"S. cerevisiae deletion strains, locus YPL204W, strain HRR25, active compounds read low",0.967
same,normalized growth,"S. cerevisiae deletion strains, locus YPL209C, strain IPL1, active compounds read low",0.977
same,normalized growth,"S. cerevisiae deletion strains, locus YPL256C, strain CLN2, active compounds read low",0.808 (active)
same,normalized growth,"S. cerevisiae deletion strains, locus YPR025C, strain CCL1, active compounds read low",0.971
same,normalized growth,"S. cerevisiae deletion strains, locus YPR106W, strain ISR1, active compounds read low",0.986
same,normalized growth,"S. cerevisiae deletion strains, locus YPR111W, strain DBF20, active compounds read low",0.972
same,normalized growth,"S. cerevisiae deletion strains, strain NNK1, active compounds read low",0.966
same,normalized growth,"S. cerevisiae deletion strains, strain TSCII, active compounds read low",0.981
Cc1cccc(C(=O)c2ccccc2C(=O)O)c1,normalized growth,[1],1.01
same,normalized growth,[2],1.02
same,normalized growth,[3],1
same,normalized growth,[4],0.905
same,normalized growth,[5],1.01
same,normalized growth,[6],0.997
same,normalized growth,[7],1.06
same,normalized growth,[8],1.01
same,normalized growth,[9],0.998
same,normalized growth,[10],1.02
same,normalized growth,[11],1
same,normalized growth,[28],0.997
same,normalized growth,[12],0.986
same,normalized growth,[13],1.01
same,normalized growth,[14],1.03
same,normalized growth,[15],0.984
same,normalized growth,[16],1.01
same,normalized growth,[17],1.01
same,normalized growth,[18],0.991
same,normalized growth,"S. cerevisiae deletion strains, locus YNL128W, strain TEP1, active compounds read low",1.01
same,normalized growth,[20],1.02
same,normalized growth,[21],1.04
same,normalized growth,[22],0.993
same,normalized growth,[23],1.01
same,normalized growth,[24],1.02
same,normalized growth,[25],1.01
same,normalized growth,[26],1.02
